Assays:
[1] = target: Tyrosine-protein kinase Fyn (Homo sapiens) (UniProt P06241); details: at 1 µM
[2] = target: Tyrosine-protein kinase HCK (Homo sapiens) (UniProt P08631); details: at 0.1 µM
[3] = target: Tyrosine-protein kinase HCK (Homo sapiens) (UniProt P08631); details: at 1 µM
[4] = target: Insulin-like growth factor 1 receptor (Homo sapiens) (UniProt P08069); details: at 0.1 µM
[5] = target: Insulin-like growth factor 1 receptor (Homo sapiens) (UniProt P08069); details: at 1 µM
[6] = target: Insulin receptor (Homo sapiens) (UniProt P06213); details: at 0.1 µM
[7] = target: Insulin receptor (Homo sapiens) (UniProt P06213); details: at 1 µM
[8] = target: Insulin receptor-related protein (Homo sapiens) (UniProt P14616); details: at 0.1 µM
[9] = target: Insulin receptor-related protein (Homo sapiens) (UniProt P14616); details: at 1 µM
[10] = target: T1, Tyrosine-protein kinase ITK/TSK (Homo sapiens) (UniProt Q08881); details: at 0.1 µM
T1 sequence (whole entry): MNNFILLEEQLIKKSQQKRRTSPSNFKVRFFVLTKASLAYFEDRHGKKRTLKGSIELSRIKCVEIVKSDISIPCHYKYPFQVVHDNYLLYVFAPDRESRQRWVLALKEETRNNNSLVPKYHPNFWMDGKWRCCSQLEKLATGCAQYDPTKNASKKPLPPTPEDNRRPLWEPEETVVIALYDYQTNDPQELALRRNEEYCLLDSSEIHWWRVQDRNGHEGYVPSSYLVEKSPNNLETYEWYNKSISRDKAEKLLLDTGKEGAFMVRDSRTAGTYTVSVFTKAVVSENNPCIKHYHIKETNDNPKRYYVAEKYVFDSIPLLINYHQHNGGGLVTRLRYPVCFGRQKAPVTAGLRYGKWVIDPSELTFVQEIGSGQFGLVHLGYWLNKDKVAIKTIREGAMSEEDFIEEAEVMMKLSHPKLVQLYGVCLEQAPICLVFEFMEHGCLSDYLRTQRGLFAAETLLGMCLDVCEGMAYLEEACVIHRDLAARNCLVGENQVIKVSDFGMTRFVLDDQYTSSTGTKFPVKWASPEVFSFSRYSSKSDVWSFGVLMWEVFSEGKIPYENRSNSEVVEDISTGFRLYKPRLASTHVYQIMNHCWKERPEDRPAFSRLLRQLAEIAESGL

[11] = target: T1, Tyrosine-protein kinase ITK/TSK (Homo sapiens); details: at 1 µM
[12] = target: Tyrosine-protein kinase JAK1 (Homo sapiens) (UniProt P23458); details: at 0.1 µM
[13] = target: Tyrosine-protein kinase JAK1 (Homo sapiens) (UniProt P23458); details: at 1 µM
[14] = target: Tyrosine-protein kinase JAK2 (Homo sapiens) (UniProt O60674); details: at 0.1 µM
[15] = target: Tyrosine-protein kinase JAK2 (Homo sapiens) (UniProt O60674); details: at 1 µM
[16] = target: T2, Tyrosine-protein kinase JAK3 (Homo sapiens) (UniProt P52333); details: at 0.1 µM
T2 sequence (whole entry): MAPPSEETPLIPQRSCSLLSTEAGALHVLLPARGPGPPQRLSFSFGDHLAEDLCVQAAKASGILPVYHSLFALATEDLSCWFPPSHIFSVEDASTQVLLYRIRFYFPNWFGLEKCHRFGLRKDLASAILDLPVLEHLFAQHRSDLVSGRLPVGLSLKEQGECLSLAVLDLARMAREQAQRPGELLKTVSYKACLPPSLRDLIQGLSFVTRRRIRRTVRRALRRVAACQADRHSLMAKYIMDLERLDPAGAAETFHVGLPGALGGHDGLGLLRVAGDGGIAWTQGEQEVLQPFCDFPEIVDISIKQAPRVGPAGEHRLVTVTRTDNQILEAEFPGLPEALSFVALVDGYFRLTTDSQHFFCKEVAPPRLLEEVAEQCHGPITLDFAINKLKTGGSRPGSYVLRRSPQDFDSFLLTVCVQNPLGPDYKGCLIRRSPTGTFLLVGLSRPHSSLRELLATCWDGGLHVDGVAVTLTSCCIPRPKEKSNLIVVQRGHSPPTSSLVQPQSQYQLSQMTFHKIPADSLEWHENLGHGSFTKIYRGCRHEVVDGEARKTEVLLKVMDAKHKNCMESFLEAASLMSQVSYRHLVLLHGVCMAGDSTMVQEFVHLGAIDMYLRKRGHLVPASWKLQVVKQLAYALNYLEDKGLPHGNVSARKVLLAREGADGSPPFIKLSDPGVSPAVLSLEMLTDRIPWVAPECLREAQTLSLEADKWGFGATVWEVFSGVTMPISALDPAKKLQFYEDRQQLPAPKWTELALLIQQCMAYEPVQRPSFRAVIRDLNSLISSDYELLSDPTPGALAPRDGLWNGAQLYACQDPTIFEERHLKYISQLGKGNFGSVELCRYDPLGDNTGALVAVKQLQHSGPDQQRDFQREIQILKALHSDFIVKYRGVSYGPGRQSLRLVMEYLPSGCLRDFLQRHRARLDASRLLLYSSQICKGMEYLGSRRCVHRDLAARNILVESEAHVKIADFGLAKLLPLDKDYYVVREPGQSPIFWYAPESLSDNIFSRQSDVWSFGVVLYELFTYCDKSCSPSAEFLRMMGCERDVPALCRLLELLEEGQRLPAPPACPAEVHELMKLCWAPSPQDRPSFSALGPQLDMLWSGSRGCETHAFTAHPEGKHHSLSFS

[17] = target: T2, Tyrosine-protein kinase JAK3 (Homo sapiens); details: at 1 µM
[18] = target: Vascular endothelial growth factor receptor 2 (Homo sapiens) (UniProt P35968); details: at 0.1 µM
[19] = target: Vascular endothelial growth factor receptor 2 (Homo sapiens) (UniProt P35968); details: at 1 µM
[20] = target: Mast/stem cell growth factor receptor Kit (Homo sapiens) (UniProt P10721); details: at 0.1 µM;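 further: values are mean inhibition of KIT, from the GSK PKIS dataset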

Sequence of Tyrosine-protein kinase JAK2 (Homo sapiens) (O60674 whole entry): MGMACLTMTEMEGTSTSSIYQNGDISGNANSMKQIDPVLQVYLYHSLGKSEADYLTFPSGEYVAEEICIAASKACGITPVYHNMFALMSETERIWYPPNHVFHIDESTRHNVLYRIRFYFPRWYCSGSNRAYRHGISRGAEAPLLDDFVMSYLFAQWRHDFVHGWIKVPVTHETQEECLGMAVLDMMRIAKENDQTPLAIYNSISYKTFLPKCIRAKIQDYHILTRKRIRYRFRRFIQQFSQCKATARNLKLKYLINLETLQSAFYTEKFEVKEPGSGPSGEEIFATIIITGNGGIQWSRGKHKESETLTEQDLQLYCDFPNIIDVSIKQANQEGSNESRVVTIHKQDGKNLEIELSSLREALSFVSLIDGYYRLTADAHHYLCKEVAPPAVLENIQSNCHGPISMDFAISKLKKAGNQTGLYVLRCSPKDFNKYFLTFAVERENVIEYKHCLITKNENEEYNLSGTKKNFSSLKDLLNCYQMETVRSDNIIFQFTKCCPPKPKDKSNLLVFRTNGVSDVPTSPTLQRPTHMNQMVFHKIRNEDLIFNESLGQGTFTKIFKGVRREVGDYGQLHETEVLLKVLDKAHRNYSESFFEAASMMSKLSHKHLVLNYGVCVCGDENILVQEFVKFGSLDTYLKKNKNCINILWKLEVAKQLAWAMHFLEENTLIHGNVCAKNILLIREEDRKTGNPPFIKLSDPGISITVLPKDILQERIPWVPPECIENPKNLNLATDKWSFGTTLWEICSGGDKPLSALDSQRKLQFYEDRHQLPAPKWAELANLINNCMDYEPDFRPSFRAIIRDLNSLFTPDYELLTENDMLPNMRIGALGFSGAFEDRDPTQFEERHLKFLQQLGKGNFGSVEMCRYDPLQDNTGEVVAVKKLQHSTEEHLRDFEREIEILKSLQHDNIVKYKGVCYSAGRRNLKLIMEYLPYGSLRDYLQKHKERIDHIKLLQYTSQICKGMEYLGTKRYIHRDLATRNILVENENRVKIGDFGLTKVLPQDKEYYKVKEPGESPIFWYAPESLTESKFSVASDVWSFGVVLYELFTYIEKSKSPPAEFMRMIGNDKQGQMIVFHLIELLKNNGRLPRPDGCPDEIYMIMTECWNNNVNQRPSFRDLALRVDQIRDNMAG
Sequence of Vascular endothelial growth factor receptor 2 (Homo sapiens) (P35968 whole entry): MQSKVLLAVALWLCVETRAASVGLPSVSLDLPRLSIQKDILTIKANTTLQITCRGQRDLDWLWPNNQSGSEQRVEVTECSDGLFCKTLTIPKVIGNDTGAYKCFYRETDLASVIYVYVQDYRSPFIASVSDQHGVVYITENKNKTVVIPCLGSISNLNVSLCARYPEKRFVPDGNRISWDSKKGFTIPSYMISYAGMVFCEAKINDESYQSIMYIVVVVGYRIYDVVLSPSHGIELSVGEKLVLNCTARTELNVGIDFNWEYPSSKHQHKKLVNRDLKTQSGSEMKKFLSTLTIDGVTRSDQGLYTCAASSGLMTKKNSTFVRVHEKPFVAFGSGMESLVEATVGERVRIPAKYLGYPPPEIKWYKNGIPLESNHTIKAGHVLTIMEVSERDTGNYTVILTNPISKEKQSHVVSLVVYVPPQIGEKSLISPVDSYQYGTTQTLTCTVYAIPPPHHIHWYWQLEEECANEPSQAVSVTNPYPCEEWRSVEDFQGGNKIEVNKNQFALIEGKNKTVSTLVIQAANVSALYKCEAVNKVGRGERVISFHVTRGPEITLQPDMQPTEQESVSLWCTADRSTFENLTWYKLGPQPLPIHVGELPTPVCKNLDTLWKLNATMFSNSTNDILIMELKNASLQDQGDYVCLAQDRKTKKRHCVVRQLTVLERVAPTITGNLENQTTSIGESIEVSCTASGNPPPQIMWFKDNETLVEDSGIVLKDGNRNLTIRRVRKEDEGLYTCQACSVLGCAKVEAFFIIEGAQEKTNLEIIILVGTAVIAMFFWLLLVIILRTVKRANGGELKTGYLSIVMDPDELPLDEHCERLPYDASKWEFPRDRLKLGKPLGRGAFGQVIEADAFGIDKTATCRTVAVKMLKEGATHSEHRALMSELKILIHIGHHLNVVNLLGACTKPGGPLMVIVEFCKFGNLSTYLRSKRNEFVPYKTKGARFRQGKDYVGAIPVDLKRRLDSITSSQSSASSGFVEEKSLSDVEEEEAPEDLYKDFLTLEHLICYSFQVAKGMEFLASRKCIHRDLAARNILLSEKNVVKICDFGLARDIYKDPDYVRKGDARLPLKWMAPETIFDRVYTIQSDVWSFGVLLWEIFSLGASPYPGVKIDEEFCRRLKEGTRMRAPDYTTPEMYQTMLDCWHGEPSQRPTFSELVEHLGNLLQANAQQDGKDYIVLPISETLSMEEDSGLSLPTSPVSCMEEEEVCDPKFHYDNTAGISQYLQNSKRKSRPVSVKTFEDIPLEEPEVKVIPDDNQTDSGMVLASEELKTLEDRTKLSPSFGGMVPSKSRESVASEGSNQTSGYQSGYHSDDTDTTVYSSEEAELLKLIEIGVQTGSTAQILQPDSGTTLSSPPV
Sequence of Insulin receptor (Homo sapiens) (P06213 28-758 limits assumed): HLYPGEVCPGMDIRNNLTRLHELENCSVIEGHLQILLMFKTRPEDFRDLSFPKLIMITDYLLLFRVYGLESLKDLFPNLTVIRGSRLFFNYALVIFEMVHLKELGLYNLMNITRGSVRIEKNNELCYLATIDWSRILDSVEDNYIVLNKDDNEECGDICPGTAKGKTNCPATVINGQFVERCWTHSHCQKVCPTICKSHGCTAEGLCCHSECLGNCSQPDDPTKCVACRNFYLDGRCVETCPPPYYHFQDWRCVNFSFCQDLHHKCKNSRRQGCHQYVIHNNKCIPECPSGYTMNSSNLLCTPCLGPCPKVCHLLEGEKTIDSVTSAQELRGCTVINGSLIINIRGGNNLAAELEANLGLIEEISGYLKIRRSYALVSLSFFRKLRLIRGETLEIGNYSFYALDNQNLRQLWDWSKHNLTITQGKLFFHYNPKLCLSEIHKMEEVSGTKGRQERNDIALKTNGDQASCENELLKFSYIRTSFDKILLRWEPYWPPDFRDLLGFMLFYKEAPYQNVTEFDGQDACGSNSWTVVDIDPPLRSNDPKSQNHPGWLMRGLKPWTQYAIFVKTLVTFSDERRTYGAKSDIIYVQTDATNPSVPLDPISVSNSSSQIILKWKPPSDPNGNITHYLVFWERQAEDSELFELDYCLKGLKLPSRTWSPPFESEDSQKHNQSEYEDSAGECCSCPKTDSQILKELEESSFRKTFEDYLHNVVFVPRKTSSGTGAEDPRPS
Sequence of Insulin receptor (Homo sapiens) (P06213 763-1382 limits assumed): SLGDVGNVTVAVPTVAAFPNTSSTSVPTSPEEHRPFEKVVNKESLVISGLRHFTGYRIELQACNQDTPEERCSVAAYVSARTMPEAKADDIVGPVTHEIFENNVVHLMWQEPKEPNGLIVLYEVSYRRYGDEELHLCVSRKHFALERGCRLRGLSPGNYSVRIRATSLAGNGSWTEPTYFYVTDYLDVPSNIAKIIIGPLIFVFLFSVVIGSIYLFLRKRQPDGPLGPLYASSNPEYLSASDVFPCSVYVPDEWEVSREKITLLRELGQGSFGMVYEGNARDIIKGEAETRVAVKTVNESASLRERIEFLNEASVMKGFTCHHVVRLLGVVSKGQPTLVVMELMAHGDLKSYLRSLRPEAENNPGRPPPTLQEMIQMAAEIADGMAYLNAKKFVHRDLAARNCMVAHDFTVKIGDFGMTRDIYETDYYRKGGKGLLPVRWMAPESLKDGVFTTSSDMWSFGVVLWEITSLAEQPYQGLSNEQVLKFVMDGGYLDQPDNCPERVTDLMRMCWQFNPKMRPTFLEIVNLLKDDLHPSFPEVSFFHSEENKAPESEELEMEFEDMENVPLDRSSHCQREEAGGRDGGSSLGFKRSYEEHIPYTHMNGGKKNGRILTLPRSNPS
Sequence of Tyrosine-protein kinase JAK1 (Homo sapiens) (P23458 whole entry): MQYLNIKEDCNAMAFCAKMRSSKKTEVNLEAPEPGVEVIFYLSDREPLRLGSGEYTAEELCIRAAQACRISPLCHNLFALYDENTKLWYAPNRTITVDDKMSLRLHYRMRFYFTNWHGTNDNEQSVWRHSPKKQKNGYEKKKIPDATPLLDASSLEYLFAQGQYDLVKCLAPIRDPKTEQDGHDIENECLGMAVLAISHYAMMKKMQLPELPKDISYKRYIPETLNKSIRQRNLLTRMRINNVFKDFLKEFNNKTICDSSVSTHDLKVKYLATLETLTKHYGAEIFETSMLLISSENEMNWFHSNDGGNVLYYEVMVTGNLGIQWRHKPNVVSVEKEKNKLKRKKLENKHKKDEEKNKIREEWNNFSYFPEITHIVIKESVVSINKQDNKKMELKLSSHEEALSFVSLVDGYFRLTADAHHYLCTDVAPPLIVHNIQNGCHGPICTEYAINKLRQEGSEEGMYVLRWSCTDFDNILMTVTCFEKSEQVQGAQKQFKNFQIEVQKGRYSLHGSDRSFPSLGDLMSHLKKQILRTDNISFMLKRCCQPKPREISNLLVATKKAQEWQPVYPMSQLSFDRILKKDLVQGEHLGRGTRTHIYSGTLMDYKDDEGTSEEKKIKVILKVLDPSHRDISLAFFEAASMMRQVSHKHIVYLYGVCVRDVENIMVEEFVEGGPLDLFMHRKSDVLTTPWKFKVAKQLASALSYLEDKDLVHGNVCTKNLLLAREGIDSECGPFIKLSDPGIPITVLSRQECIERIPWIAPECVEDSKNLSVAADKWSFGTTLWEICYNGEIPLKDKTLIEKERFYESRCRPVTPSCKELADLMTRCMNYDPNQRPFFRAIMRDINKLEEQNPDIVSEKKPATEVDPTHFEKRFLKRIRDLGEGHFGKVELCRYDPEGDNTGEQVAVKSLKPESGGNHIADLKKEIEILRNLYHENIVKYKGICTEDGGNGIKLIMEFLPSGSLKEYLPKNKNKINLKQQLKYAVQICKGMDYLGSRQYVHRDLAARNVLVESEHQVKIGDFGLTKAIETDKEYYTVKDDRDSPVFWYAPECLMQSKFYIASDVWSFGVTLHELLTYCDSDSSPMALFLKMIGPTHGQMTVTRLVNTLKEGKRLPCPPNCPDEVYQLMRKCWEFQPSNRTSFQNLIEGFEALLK

| Compound | inhibition [1] | inhibition [2] | inhibition [3] | inhibition [4] | inhibition [5] | inhibition [6] | inhibition [7] | inhibition [8] | inhibition [9] | inhibition [10] | inhibition [11] | inhibition [12] | inhibition [13] | inhibition [14] | inhibition [15] | inhibition [16] | inhibition [17] | inhibition [18] | inhibition [19] | inhibition [20] |
| --- | --- | --- | --- | --- | --- | --- | --- | --- | --- | --- | --- | --- | --- | --- | --- | --- | --- | --- | --- | --- |
| CCn1c(-c2nonc2N)nc2c(C#CC(C)(C)O)nc(CN3CCCC3)cc21 | 3.44% | -1.79% | 2.1% | -0.3% | -1.42% | 0.13% | -0.45% | -1.19% | -0.92% | 0.22% | 0.72% | 1.82% | 3.25% | 0.37% | -0.34% | 0.46% | 1.49% | 5.26% | 20.1% | -3.09% |
| Fc1cccc(COc2ccc(Nc3ncnc4sc(-c5cccs5)cc34)cc2Cl)c1 | 5.19% | 1.68% | 3.8% | 0.38% | 0.6% | 4.85% | 3.43% | -1.46% | -0.83% | 0.84% | 1.32% | -0.79% | -0.37% | -0.63% | 0.58% | 1.46% | 1.31% | 4.41% | 7.67% | 9.52% |
| Cc1ccc(NC(=O)c2ccnc(N3CCCC3)c2)cc1-c1ccc(C(=O)NCC2CC2)cc1 | -1.49% | 4.55% | 10.7% | -4.41% | -3.36% | 6.4% | 11.3% | 2.43% | 2.2% | -1.68% | -1.06% | 4.61% | 5.32% | 1.37% | 2.33% | -2.85% | 2.32% | 9.55% | 10.2% | 5.54% |
| Cc1ccc(C(=O)NC2CCCCC2)cc1-c1ccc(C(=O)NCC2CC2)cc1 | 0.78% | 5.78% | 7.52% | 1.73% | 5.21% | 3.35% | 1.48% | 3.13% | 2.14% | 1.95% | 2.35% | 9.94% | 9.1% | 3.28% | 4.08% | 0.78% | 3.02% | 7.88% | 8.4% | 4.54% |
| CCCN1CCC(Oc2cc(Nc3nc(Nc4cccc(F)c4C(N)=O)c4cc[nH]c4n3)c(OC)cc2Cl)CC1 | 3.01% | 4.1% | 7.31% | 57.2% | 91.8% | 64% | 88% | 4.74% | 37.6% | 0.65% | 1.18% | -1.95% | -2.49% | 0.96% | 1.42% | 0.62% | 1.56% | 9.18% | 18.5% | -0.76% |
| O=C1NC(=O)C(N2CCc3ccccc32)=C1c1ccc(Cl)cc1 | 4.67% | 8.78% | 12.7% | 2.02% | 2.75% | 6.09% | 5.24% | 2.18% | 2.1% | 1.5% | 2.44% | 1.13% | 0.25% | 1.54% | 2.81% | -1.28% | 1.36% | 12.4% | 14.6% | 6.61% |
| CC1=C(C(=O)Nc2ccc3[nH]ncc3c2)C(c2ccc3ccccc3c2)CC(=O)N1 (stereo not given) | 1.8% | 4.76% | 17.9% | 4% | 6.6% | 4.67% | 4.45% | 0.94% | 1.74% | 2.6% | 14.2% | 4.05% | 29.5% | 2.05% | 25.8% | 0.88% | 30.9% | 5.3% | 12.5% | 2.51% |
| COc1cc(C)c(NC(=O)CN(C)C)cc1Nc1nc(Nc2cccc(F)c2C(N)=O)c2cc[nH]c2n1 | 2.42% | 4.13% | 3.71% | 93.6% | 95.5% | 99.9% | 99.9% | 90.8% | 97.7% | 1.36% | 1.95% | 2.55% | -4.44% | 0.46% | 0.22% | 0.71% | -1.63% | 3.26% | 4.13% | 2.98% |
| Nc1ncnc2occ(-c3ccc(NC(=O)Nc4cccc(C(F)(F)F)c4)cc3)c12 | 19.9% | 12% | 48.8% | 14.6% | 15.5% | 3.28% | 10.5% | 2.2% | 5.07% | 0.99% | 12.3% | 0.84% | 11.8% | 1.98% | 9.83% | -4.17% | -2.01% | 73.5% | 77.3% | 94.9% |
| COc1cc2c(cc1Nc1nc(N3CCc4ccccc43)c3cc[nH]c3n1)N(C(=O)CN(C)C)CC2 | 1.51% | 5.42% | 10% | 103% | 98.4% | 93% | 91% | 72.3% | 90.3% | 0.83% | 1.52% | -0.01% | -3.36% | 1.69% | 0.18% | 0.19% | 0.18% | 1.11% | 0.21% | 3.11% |
| NC(=O)c1ccc(-c2nc(-c3ccccn3)c(-c3ccc4c(c3)OCO4)[nH]2)cc1 | 8.01% | 3.56% | 4.66% | 1.18% | 2.2% | 3.26% | 5.06% | 3.02% | -0.59% | 1.2% | 1.43% | 3.36% | 8.87% | 1.02% | 1.92% | -1.26% | 0.2% | 2.91% | 3.09% | 1.09% |
| COc1ccc2cc(-c3c(-c4ccncc4)nc(-c4ccc([S+](C)[O-])cc4)n3C)ccc2c1 (stereo not given) | 2.67% | 4.09% | 6.94% | 1.13% | 0.1% | -0.81% | 3.26% | 1.09% | 1.11% | 1.06% | 3.22% | 1.65% | -2.81% | 0.86% | 2.23% | -0.93% | 0.05% | 4.56% | 17.8% | 1.88% |
| O=C1NC(=O)C(c2ccc(Cl)cc2)=C1Nc1ccc(Cl)c(C(=O)O)c1 | 0.57% | 0.67% | 3.62% | 0.06% | -0.55% | 2.24% | 2.54% | -0.43% | -1.7% | -0.06% | 0.04% | -3.25% | -7.51% | -0.25% | -0.22% | 0.01% | 2.64% | 4.84% | 9.16% | -0.92% |

— ChEMBL document CHEMBL1961873, “Compounds: GSK PKIS; Assays: Nanosyn kinase panel” (2012)
